In the supplement of paper PMC7411054:

How the values were obtained:
Details in all cases: treatment time: 24 h
A549-ACTB-RAB5A [1] = test: lowest phenotypically active concentration; higher = less potent
Summary of the method: (§1)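 Fifteen reporter lines derived from A549, HepG2 and WPMY1 cells by gene editing, carrying BFP for segmentation plus GFP and RFP/FusionRed markers, were exposed to 0.3, 1, 3 or 9 µM for 24 h in four wells each and imaged live. Live-cell features from each well were normalised to solvent control wells. A well set counted as deviating when ≥3 of 4 wells lay beyond the 95th percentile of control Euclidean distances, and as reproducible when the median replicate Pearson correlation exceeded the 95th percentile of non-replicates. Phenotypic activity was assigned only when both criteria were met.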

A549-GM130-SQSTM1 [2] = test: as above
Summary of the method: as §1

A549-ACTB-RAB5A [3] = test: phenotypically active (imaging signature differs from DMSO and reproducible) at any of 0.3-9 uM (binary (1 = active, 0 = inactive)); higher = active
Summary of the method: as §1

A549-CANX-COX4 = test: as above
Summary of the method: as §1

A549-GM130-SQSTM1 [4] = test: as above
Summary of the method: as §1

A549-TP53BP1-CLTA = test: as above
Summary of the method: as §1

A549-TUBA1B-RELA = test: as above
Summary of the method: as §1

HepG2-ACTB-RAB5A = test: as above
Summary of the method: as §1

HepG2-CANX-COX4 = test: as above
Summary of the method: as §1

HepG2-GM130-SQSTM1 = test: as above
Summary of the method: as §1

HepG2-TP53BP1-CLTA = test: as above
Summary of the method: as §1

HepG2-TUBA1B-RELA = test: as above
Summary of the method: as §1

WPMY1-ACTB-RAB5A [5] = test: as above
Summary of the method: as §1

WPMY1-CANX-COX4 [6] = test: as above
Summary of the method: as §1

WPMY1-GM130-SQSTM1 [7] = test: as above
Summary of the method: as §1

WPMY1-TP53BP1-CLTA = test: as above
Summary of the method: as §1

WPMY1-TUBA1B-RELA = test: as above
Summary of the method: as §1

WPMY1-ACTB-RAB5A [8] = test: lowest phenotypically active concentration; higher = less potent
Summary of the method: as §1

WPMY1-CANX-COX4 [9] = test: as above
Summary of the method: as §1

WPMY1-GM130-SQSTM1 [10] = test: as above
Summary of the method: as §1

Compound	lowest phenotypically active concentration (A549-ACTB-RAB5A [1]) [µM]	lowest phenotypically active concentration (A549-GM130-SQSTM1 [2]) [µM]	phenotypically active (A549-ACTB-RAB5A [3])	phenotypically active (A549-CANX-COX4)	phenotypically active (A549-GM130-SQSTM1 [4])	phenotypically active (A549-TP53BP1-CLTA)	phenotypically active (A549-TUBA1B-RELA)	phenotypically active (HepG2-ACTB-RAB5A)	phenotypically active (HepG2-CANX-COX4)	phenotypically active (HepG2-GM130-SQSTM1)	phenotypically active (HepG2-TP53BP1-CLTA)	phenotypically active (HepG2-TUBA1B-RELA)	phenotypically active (WPMY1-ACTB-RAB5A [5])	phenotypically active (WPMY1-CANX-COX4 [6])	phenotypically active (WPMY1-GM130-SQSTM1 [7])	phenotypically active (WPMY1-TP53BP1-CLTA)	phenotypically active (WPMY1-TUBA1B-RELA)	lowest phenotypically active concentration (WPMY1-ACTB-RAB5A [8]) [µM]	lowest phenotypically active concentration (WPMY1-CANX-COX4 [9]) [µM]	lowest phenotypically active concentration (WPMY1-GM130-SQSTM1 [10]) [µM]
CCOC(=O)c1c2c3c(cccc3[nH]c1=O)C(=O)c1ccccc1-2	1	1	1 (active)	0 (inactive)	1 (active)	0 (inactive)	0 (inactive)	0 (inactive)	0 (inactive)	0 (inactive)	1 (active)	0 (inactive)	0 (inactive)	0 (inactive)	0 (inactive)	0 (inactive)	0 (inactive)			
CCC(C)(C)C(=O)O[C@H]1C[C@@H](C)C=C2C=C[C@H](C)[C@H](CC[C@@H]3C[C@@H](O)CC(=O)O3)[C@H]21 [Simvastatin]	3		1 (active)	0 (inactive)	0 (inactive)	1 (active)	0 (inactive)	1 (active)	1 (active)	1 (active)	1 (active)	1 (active)	1 (active)	1 (active)	1 (active)	1 (active)	1 (active)	≤ 0.3	1	1
O=S(=O)(c1cccc2cnccc12)N1CCNCC1	3		1 (active)	0 (inactive)	0 (inactive)	1 (active)	1 (active)	1 (active)	1 (active)	1 (active)	1 (active)	1 (active)	1 (active)	1 (active)	1 (active)	1 (active)	1 (active)	9	9	9
O=C(/C=C/c1ccc2ccccc2n1)c1ccncc1	9		1 (active)	0 (inactive)	0 (inactive)	0 (inactive)	1 (active)	1 (active)	0 (inactive)	1 (active)	0 (inactive)	1 (active)	1 (active)	0 (inactive)	1 (active)	1 (active)	1 (active)	9		9
CNC(=O)c1cc(Oc2ccc(NC(=O)Nc3ccc(Cl)c(C(F)(F)F)c3)c(F)c2)ccn1 [regorafenib]	9		1 (active)	0 (inactive)	0 (inactive)	1 (active)	0 (inactive)	1 (active)	1 (active)	1 (active)	1 (active)	1 (active)	0 (inactive)	0 (inactive)	0 (inactive)	1 (active)	0 (inactive)			
CCC(=O)N1CCOc2c(cc(-c3ccc(OC)c(OC)c3)cc2OC[C@H]2CCCN(C)C2)C1	9		1 (active)	0 (inactive)	0 (inactive)	0 (inactive)	1 (active)	1 (active)	1 (active)	0 (inactive)	0 (inactive)	1 (active)	0 (inactive)	1 (active)	0 (inactive)	0 (inactive)	0 (inactive)		9	
COc1ccccc1C(=O)Nc1cc2c(cc1N1CCCC1)n(C)c(=O)n2C	9	9	1 (active)	0 (inactive)	1 (active)	0 (inactive)	0 (inactive)	0 (inactive)	0 (inactive)	0 (inactive)	0 (inactive)	0 (inactive)	1 (active)	0 (inactive)	1 (active)	0 (inactive)	0 (inactive)	9		9
Cn1cc(-c2cnc3ccc4ccc(CS(=O)(=O)NCc5ccccn5)cc4c(=O)c3c2)cn1	9		1 (active)	0 (inactive)	0 (inactive)	0 (inactive)	1 (active)	0 (inactive)	0 (inactive)	0 (inactive)	0 (inactive)	0 (inactive)	0 (inactive)	1 (active)	0 (inactive)	0 (inactive)	0 (inactive)		3	
CNCC[C@H](Oc1cccc2ccccc12)c1cccs1 [duloxetine]	9		1 (active)	0 (inactive)	0 (inactive)	0 (inactive)	1 (active)	0 (inactive)	0 (inactive)	0 (inactive)	0 (inactive)	0 (inactive)	0 (inactive)	0 (inactive)	0 (inactive)	0 (inactive)	0 (inactive)			
O=C(CCCCCCC(=O)Nc1ccc([C@H]2O[C@@H](CSc3nc(-c4ccccc4)c(-c4ccccc4)o3)C[C@@H](c3ccc(CO)cc3)O2)cc1)NO [Tubacin]	9	9	1 (active)	0 (inactive)	1 (active)	0 (inactive)	0 (inactive)	0 (inactive)	0 (inactive)	0 (inactive)	0 (inactive)	0 (inactive)	1 (active)	1 (active)	1 (active)	1 (active)	1 (active)	9	9	3
Cc1ccc(S(=O)(=O)c2ccc([N+](=O)[O-])o2)cc1	3	3	1 (active)	0 (inactive)	1 (active)	0 (inactive)	0 (inactive)	1 (active)	0 (inactive)	1 (active)	0 (inactive)	1 (active)	1 (active)	1 (active)	1 (active)	1 (active)	1 (active)	3	9	3
